Screening data (PubChem)
Sampled rows, rich in hits. Any-hit rate of the full collection: about 1.2%.
PrPC surface inh: inhibitors of human cell surface prion protein PrPC, primary screen, cell-based, TR-FRET. TR-FRET read-out. AID 720596, 2013. Major prion protein (Homo sapiens), P04156. 370,000 compounds, 0.43% hits. inhibition, % at 13.8 µM; in the data active = inhibition above about 24%
Rv3671c inh: Rv3671c serine protease inhibitors, primary screen, biochemical, fluorescence polarization, M. tuberculosis H37Rv; P9WHR9; 320,000 compounds, 0.048% hits; inhibition, % at 5.96 µM; in the data active = inhibition above about 38%;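 also: extracellular domain of Rv3671c used as enzyme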
Target sequence (P9WHR9 whole entry, looked up, the tested form may be a part): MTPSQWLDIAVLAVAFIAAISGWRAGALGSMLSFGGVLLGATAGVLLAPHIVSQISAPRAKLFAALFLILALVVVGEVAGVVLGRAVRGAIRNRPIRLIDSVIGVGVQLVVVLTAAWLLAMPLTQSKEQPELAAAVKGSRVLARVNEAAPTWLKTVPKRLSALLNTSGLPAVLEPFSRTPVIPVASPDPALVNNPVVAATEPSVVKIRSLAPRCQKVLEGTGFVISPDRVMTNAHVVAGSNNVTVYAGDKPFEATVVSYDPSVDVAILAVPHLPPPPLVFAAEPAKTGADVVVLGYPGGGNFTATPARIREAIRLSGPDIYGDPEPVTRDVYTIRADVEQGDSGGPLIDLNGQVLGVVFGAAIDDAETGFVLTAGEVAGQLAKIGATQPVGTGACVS
PrP UTR inh: inhibition of PrP 5' UTR reporter expression; cell-based PrP 5' UTR mRNA reporter, plate reader; inhibition, % (no concentration beside the values); 340,000 compounds, 0.35% hits; AID 488862, 2010; in the data active = inhibition above about 52%
FadD28 FP inh: inhibitors of FadD28 bisubstrate probe binding, primary screen, biochemical, fluorescence polarization, single point. inhibition, % at 12.5 µM. 360,000 compounds, 0.22% hits; in the data active = inhibition above about 8.5%, passing the limit was not always enough; inconclusive = no clear call, values can overlap the other calls
SSB-PriA inh: inhibitors of Klebsiella pneumoniae PriA binding to SSB C-terminal tail, primary screen, biochemical, AlphaScreen | PriA–SSB C-terminal tail interaction (Klebsiella pneumoniae) | AlphaScreen SSBct-PriA binding, biotinylated peptide | inhibition, % at 33 µM | 430,000 compounds, 0.6% hits; in the data active = inhibition mostly above about 37%, no sharp cut-off; inactive = mostly below about 20%
UGM FP inh: M. tuberculosis UGM enzyme inhibitors, primary screen, biochemical, fluorescence polarization, single point; UDP-galactopyranose mutase (Mycobacterium tuberculosis (strain ATCC 25618 / H37Rv)), …; purified UGM, fluorescence polarization probe displacement; inhibition, % at 10 µM; 320,000 compounds, 0.06% hits; AID 504406, 2011; in the data active = inhibition above about 10%, passing the limit was not always enough; inconclusive = no clear call, values can overlap the other calls
PrP UTR cherry: prion 5' UTR mRNA inhibition, cherry-pick retest. 1,100 compounds, 48% hits. cell-based prion protein 5' UTR reporter, plate reader. shares compounds with PrP UTR inh. AID 504592, 2011. inhibition, % at 2.5 µM; in the data active = inhibition above about 54%; inconclusive = no clear call, values can overlap the other calls
Each line names hits and unclear results; the compound was inactive in the other large screens (follow-up assays come after a bar, where shown).

OCC1OC(Oc2c[nH]c3ccccc23)C(O)C(O)C1O (centres undefined)	PrP UTR inh 68 | PrP UTR cherry inactive
Cc1cc(=O)oc(C)c1C(=O)N1CCN(C(c2ccccc2)c2ccccc2)CC1	PrP UTR inh 72 | PrP UTR cherry inactive
CCC(=O)Oc1ccc(C(CC)C(CC)c2ccc(OC(=O)CC)cc2)cc1 (centres undefined)	PrP UTR inh 58 (no result: UGM FP inh) | PrP UTR cherry inactive
COc1cc2c3nnc(-c4ccc(F)cc4)c-3cn(Cc3ccccc3F)c2cc1OC	none (no result: Rv3671c inh, UGM FP inh)
CC1CCOC(=O)/C=C/C=C/C(=O)OC2CC3OC4C5OC5(C)C(O)CC4(COC(=O)C1O)C2(C)C31CO1 (centres undefined)	none (no result: PrPC surface inh, Rv3671c inh, PrP UTR inh, FadD28 FP inh, UGM FP inh)
CN1C(=O)C(=Cc2ccc(N3CCCCC3)o2)C(=O)N(C)C1=S	PrP UTR inh 54 | PrP UTR cherry inactive
Cc1ccc(/C=N/N=C2SCC(=O)N2CC2CC2)cc1	none (no result: PrPC surface inh, Rv3671c inh, PrP UTR inh, FadD28 FP inh, UGM FP inh)
COc1cc(C2c3cc4c(cc3C(OC3OC5COC(c6cccs6)OC5C(O)C3O)C3COC(=O)C23)OCO4)cc(OC)c1O (centres undefined)	PrP UTR inh 71 | PrP UTR cherry 61
CCC(=O)c1ccc(Oc2nc3c(c(=O)n(C)c(=O)n3C)n2CC)cc1	PrP UTR inh 58 | PrP UTR cherry inactive
Cc1ccc(-c2cc3c(nn2)-c2ccccc2C3=O)cc1	PrP UTR inh 76 | PrP UTR cherry 82
O=C(O)CN1C(=O)/C(=C/c2ccc(N3CCCCC3)o2)SC1=S	none
CCOC(=O)N(NC(=O)C(O)(c1ccccc1)c1ccccc1)c1ccccc1	none
CNC(=O)CS(=O)(=O)C1CCN(S(=O)(=O)c2ccc(C)c(C)c2)CC1	none (no result: PrPC surface inh, Rv3671c inh, PrP UTR inh, FadD28 FP inh, UGM FP inh)
O=[N+]([O-])c1cc(Br)c2ncccc2c1	none (no result: PrPC surface inh, Rv3671c inh, PrP UTR inh, FadD28 FP inh, UGM FP inh)
Cc1cc(C(=O)N2CC=C(c3ccccc3)CC2)c2ccccc2n1	PrP UTR inh 52 | PrP UTR cherry 74
C[C@@H]1COC(=O)[C@@H](Cc2ccc(F)cc2)C/C=C\C[C@H](CC(=O)N(CCO)Cc2ccccc2)C(=O)N1	PrP UTR inh 85 | PrP UTR cherry inactive
CN1C2CCC1C(C(=O)O)C(OC(=O)c1ccccc1)C2 (centres undefined)	none (no result: UGM FP inh)
COc1ccccc1C(=O)N1CCCC1(C#N)c1ccccc1 (centres undefined)	PrP UTR inh 83 | PrP UTR cherry inactive
Cn1c(=O)oc2cc(S(=O)(=O)N3CCC(C(=O)N4CC=C(c5ccccc5)CC4)CC3)ccc21	PrP UTR inh 61, SSB-PriA inh 115 (no result: Rv3671c inh, UGM FP inh) | PrP UTR cherry inactive
COc1ccc(Br)cc1CNc1ccc(O)cc1	none
O=c1cccc2cc(O)c(O)c(O)c2c1O	none (no result: PrPC surface inh, Rv3671c inh, PrP UTR inh, FadD28 FP inh, UGM FP inh)
CN(C)CCCNC(=O)CC(c1ccccc1)c1ccccc1O (centres undefined)	PrP UTR inh 71 | PrP UTR cherry inactive
O=C(c1ccc2c(c1)OCO2)N1CCC2(CC1)Oc1ccc(Cl)cc1C(=O)C21CC(c2cccnc2)=NO1 (centres undefined)	PrP UTR inh 53 | PrP UTR cherry inactive
N#CC1(c2ccccc2)CCCN1C(=O)c1ccccc1Br (centres undefined)	none
Cc1ccccc1C(=O)O/N=C(\N)c1ccccc1	PrP UTR inh 56 | PrP UTR cherry 55
COc1ccc(CC2NCCC3(O)CCCCC23)cc1 (centres undefined)	none
COc1ccc(/C=C2\SC(=S)N(CCCC(=O)NNC(=O)c3ccccc3O)C2=O)cc1	PrP UTR inh 60 | PrP UTR cherry 74
Cc1sc(NC(=O)CSc2ccccc2)c(C#N)c1C	none (no result: PrPC surface inh, Rv3671c inh, PrP UTR inh, FadD28 FP inh, UGM FP inh)
CCOC(=O)c1cccc(NC(=O)Nc2ccc(OCC)cc2)c1	none
COc1cc(C2c3cc4c(cc3OC(NNC(N)=O)C2C)OCO4)cc(OC)c1OC (centres undefined)	PrP UTR inh 52 (no result: Rv3671c inh, SSB-PriA inh, UGM FP inh) | PrP UTR cherry 87
O=C1CCCCC1Sc1nnc(-c2ccc3c(c2)OCO3)o1 (centres undefined)	PrP UTR inh 55 | PrP UTR cherry inconclusive
Cn1nnnc1SCC(=O)N1CCN(S(=O)(=O)c2ccccc2)CC1	PrP UTR inh 71 | PrP UTR cherry inactive
Cc1ccccc1OCC(=O)Nc1cccc(C(=O)O)c1	PrP UTR inh 76 (no result: Rv3671c inh, UGM FP inh) | PrP UTR cherry 77
CCn1c(C)nc2cc(-c3nc4n(n3)Cc3ccccc3-4)ccc21	PrP UTR inh 94 (no result: PrPC surface inh) | PrP UTR cherry 96
CCOc1ccc(NC(=O)c2ccccn2)cc1	PrP UTR inh 62 | PrP UTR cherry 72
Cc1ccc(C)c(NS(=O)(=O)c2ccc(-c3cnc(C4CC4)o3)cc2)c1	none
O=C(CSC1CCCC1)Nc1cccc2ccc(-n3cccc3)nc12	none (no result: PrPC surface inh, Rv3671c inh, PrP UTR inh, FadD28 FP inh, UGM FP inh)
O=S(=O)(NCCNc1ccc(-n2cccc2)nn1)c1cccs1	none (no result: PrPC surface inh, Rv3671c inh, PrP UTR inh, FadD28 FP inh, UGM FP inh)
COCCN(Cc1ccoc1)C(=O)c1cc(-c2ccc(F)cc2)nn1C	none (no result: PrPC surface inh, Rv3671c inh, PrP UTR inh, FadD28 FP inh, UGM FP inh)
CC(=O)NCCn1c(C)cc2ccccc21	none
COc1ccccc1OCCC(=O)OCC(=O)NCc1ccc(F)cc1	PrP UTR inh 88 | PrP UTR cherry inactive
CCOc1ccc(Cl)cc1-c1cc(C(=O)Nc2ccc(OC)cc2OC)[nH]n1	none (no result: Rv3671c inh, PrP UTR inh, SSB-PriA inh, UGM FP inh)
COc1cccc(NC(=O)N2CCCSC[C@@H]2CN2CCCCC2)c1OC	none (no result: PrPC surface inh, Rv3671c inh, PrP UTR inh, FadD28 FP inh, UGM FP inh)
COc1ccc(OCc2cccc(C(=O)O)c2)cc1	PrP UTR inh 93 | PrP UTR cherry 94
N/C(=N\OC(=O)c1ccccc1Cl)c1ccccn1	PrP UTR inh 76 (no result: SSB-PriA inh) | PrP UTR cherry 71
O=C(O)c1cccc(COc2ccc3c(c2)CCC3)c1	PrP UTR inh 82 | PrP UTR cherry 88
CCc1ccccc1NC(=O)Nc1cnc(N2CCCC2)nc1N(C)C	none (no result: PrPC surface inh, Rv3671c inh, PrP UTR inh, FadD28 FP inh, UGM FP inh)
CC(=O)CSc1ccc(-c2nc3cc(C)c(C)cc3[nH]2)cn1	PrP UTR inh 82 | PrP UTR cherry 74
CSC1SCC2C(=O)N(C)C(C(C)C)C(=O)OCC(NC(=O)c3cnc4ccccc4n3)C(=O)NC(C)C(=O)N(C)C1C(=O)N(C)C(C(C)C)C(=O)OCC(NC(=O)c1cnc3ccccc3n1)C(=O)NC(C)C(=O)N2C (centres undefined)	PrPC surface inh 26, PrP UTR inh 92 (no result: Rv3671c inh, UGM FP inh) | PrP UTR cherry 93
O=C(Oc1ccc2c(c1)OCC2=O)c1ccccc1	none
Cc1ccc(/C=C/S(=O)(=O)NC[C@]2(O)CCc3ccccc32)cc1	none (no result: PrPC surface inh, Rv3671c inh, PrP UTR inh, FadD28 FP inh, UGM FP inh)
CCCN1C(=O)C(C)(C)COc2ccc(NS(=O)(=O)c3cc(Cl)ccc3OC)cc21	none (no result: PrPC surface inh, Rv3671c inh, PrP UTR inh, FadD28 FP inh, UGM FP inh)
Cc1ccccc1NC(=O)c1ccc(NN=Cc2ccccc2O)c([N+](=O)[O-])c1	none (no result: PrPC surface inh, Rv3671c inh, PrP UTR inh, FadD28 FP inh, UGM FP inh)
